Data from PubChem BioAssay AID1508602 (The Scripps Research Institute Molecular Screening Center, 2020).
About 6,800 (1%) of roughly 650,000 compounds were called active. This is one part of a sample in which actives are shown more often than they occur. Values without a mark were called inactive. Rule as the data show it: active = activation above about 4.9%; inactive = the rest.

target: G-protein coupled receptor 151 (Homo sapiens) (UniProt Q8TDV0); assay: activators of human GPR151, primary screen, cell-based, PathHunter beta-arrestin, luminescence (AID 1508602); conditions: PathHunter beta-arrestin GPR151 cells, at 11.2 µM, hits give high values;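 also: 0% = median of compound wells and 100% = cells with positive control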
Sequence (Q8TDV0 whole entry, looked up): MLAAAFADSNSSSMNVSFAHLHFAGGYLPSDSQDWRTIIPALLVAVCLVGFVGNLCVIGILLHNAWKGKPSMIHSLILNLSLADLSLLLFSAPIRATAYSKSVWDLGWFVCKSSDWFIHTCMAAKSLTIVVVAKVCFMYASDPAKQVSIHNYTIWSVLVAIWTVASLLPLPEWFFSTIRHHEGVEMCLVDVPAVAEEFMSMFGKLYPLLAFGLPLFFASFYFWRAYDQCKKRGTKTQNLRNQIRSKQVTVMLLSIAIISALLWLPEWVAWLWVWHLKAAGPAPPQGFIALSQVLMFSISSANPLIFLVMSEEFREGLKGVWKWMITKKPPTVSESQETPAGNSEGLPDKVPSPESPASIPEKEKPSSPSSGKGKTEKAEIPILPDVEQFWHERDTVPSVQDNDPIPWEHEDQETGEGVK

Compound | activation
Cc1cccc(CN2CCC(n3nccc3NC(=O)C(C)(C)C)CC2)c1 | -0.39%
CCN1/C(=C/c2ccc3cc(C)ccc3[n+]2CC)Sc2ccc(-c3ccccc3)cc21 | 18.5% (active)
O=C(NCCc1ccc(O)cc1)c1cccc(Nc2ccncn2)n1 | -1.69%
COc1cccc2cc(C(=O)N(C)C)c(=O)oc12 | 5.93% (active)
CC(=O)Nc1ccc(S(=O)(=O)NC2(C(F)(F)F)C(=O)NC(C)=C2C#N)cc1 (centres undefined) | 0.355%
Cn1c(/C=C2\C(=O)Nc3ccccc32)nc2ccccc2c1=O | 1.31%
COc1ccc(C2(NC(=O)CCn3cnc4sc(C)c(C)c4c3=O)CCCCC2)cc1 | 4.94% (active)
Cn1ccnc1SCc1cc(=O)c(OC(=O)c2c(F)cccc2F)co1 | 3.4%
Cc1ccccc1CC1(CO)CCCN(C(=O)CN(C)Cc2ccncc2)C1 (centres undefined) | 0.125%
COCCNc1nc2nonc2nc1N1CCCC1c1nccs1 (centres undefined) | 1.38%
O=C(CC1C(=O)NCCN1Cc1ccc2ccccc2c1)NCCCn1cccn1 (centres undefined) | 5.94% (active)
CCOCCCNC(=O)NC1CCN(c2nc3ccccc3s2)CC1 | 5.41% (active)
CC(=O)N(CC(O)CO)c1c(I)c(C(=O)NCC(O)CO)c(I)c(C(=O)NCC(O)CO)c1I (centres undefined) | 0.874%
COc1ccc(-n2ccnc2SCC(=O)Nc2ccc(C)cc2)cc1 | 1.88%
CCc1ccc(-c2nc(CSCC(=O)NC(C)(C)C)c(C)o2)cc1 | -0.321%
COc1cccc(/C=N/NC(=O)CSc2nc(C)cc(C)n2)c1OC | 1.66%
O=C1CCC(CCNCCOc2ccccc2)N1CCc1ccccc1 (centres undefined) | 8.35% (active)
CC12CCC(C(=O)Nc3c(Cl)cccc3Cl)(CC1=O)C2(C)C (centres undefined) | -0.214%
CC(NC(=O)Cc1ccc(-c2ccccc2)cc1)c1nc(-c2cccnc2)n[nH]1 (centres undefined) | -0.113%
Cc1ccc(S(=O)(=O)N2CC3CC3C2C(=O)Nc2ccc(F)cc2)cc1 (centres undefined) | 0.0458%
CCOc1cc(C2C3=C(CCCC3=O)NC3=C2C(=O)CCC3)cc(Br)c1OCC | 5.4% (active)
Cc1ccc(OCC(=O)Nc2nncs2)cc1 | 0.547%
Cc1ccccc1C(=O)NNC(=O)c1ccccc1F | -3.61%
COc1ccc(-c2cn3c(NC(=O)c4ccccc4)cnc3cn2)cc1 | -2.03%

Compound | activation
CC(=O)c1ccc(-c2cnc3[nH]c(=O)n(C4CCCCC4)c3n2)s1 | -0.0776%
COc1ccc(-c2cc(N)n(S(=O)(=O)c3ccccc3)n2)c(OC)c1 | 6.94% (active)
COc1cccc(-c2nnc(N)s2)c1 | -0.725%
CCOc1ccc(NC(=O)CSC2=C(C#N)C(c3ccc(Cl)cc3Cl)CC(=O)N2)cc1 (centres undefined) | -1.43%
CCCc1cc2c(=O)c(-c3ccc4c(c3)OCO4)coc2cc1O | 0.792%
O=C(Nc1ccccc1)/C(=C\c1ccco1)NC(=O)c1cccc(Cl)c1 | 0.512%
COc1ccc(N2CCN(c3ncnc4c3c(-c3ccccc3)cn4-c3ccc(C)cc3)CC2)cc1 | -2.7%
CSc1nc(N)nc2nc[nH]c12 | 16.2% (active)
CCNC(=O)n1cc(-c2ccnc3ccccc23)c(-c2ccncc2)n1 | -0.919%
CCCCN1C(=O)S/C(=C\c2ccc(O)c([N+](=O)[O-])c2)C1=O | -1.5%
CCOC(=O)c1c(NC(=O)Cc2ccc([N+](=O)[O-])cc2)sc(C)c1C | -0.865%
CCC(C(=O)N1CCN(C)CC1)n1c(C)c2cnn(-c3ccccc3)c(=O)c2c1C (centres undefined) | -1.42%
CCOC(=O)C1=C(C)N=c2s/c(=C\c3cccc(OC)c3OCC)c(=O)n2C1c1ccccc1OC(C)C (centres undefined) | 2.86%
COC(=O)C1=CN(Cc2ccc(F)cc2)C=C(C(=O)OC)C1c1ccc(OC)c(OC)c1 | -0.344%
c1cnc(N2CCN(Cc3cccc4ccccc34)CC2)nc1 | 0.32%
CC(=O)Nc1nc(C(=O)Nc2nc(-c3sc(C)nc3C)cs2)cs1 | 5.72% (active)
O=C(Cc1cccs1)N1CCCCC1c1nc2ccccc2[nH]1 (centres undefined) | 0.204%
O=C1COc2cc(S(=O)(=O)CCC(=O)N3CCN(c4ccccc4F)CC3)ccc2N1 | 0.891%
OC(COc1ccccc1F)CN1CCOCC1 (centres undefined) | 0.198%
Cc1cccc(-n2nc3c(c2NC(=O)CCC2CCCC2)CS(=O)(=O)C3)c1C | -0.834%
Cc1ccccc1-c1nc(SCC(=O)NCCc2ccccc2)c2c(=O)n(C)c(=O)n(C)c2n1 | -0.395%
O=S(=O)(c1cccs1)N1CCc2nc(-c3cccnc3)nc(N3CCCCC3)c2C1 | 0.747%
Cc1ccc2nc(SCc3ccccc3)nc(=O)n2c1 | 1.52%
NC(=O)c1c(NC(=S)NC(=O)c2ccccc2)sc2c1CCCCCC2 | -0.485%

Compound | activation
Cc1ccc([N+](=O)[O-])cc1S(=O)(=O)Nc1cccc(N(C)C)c1 | 0.193%
CC(C)NS(=O)(=O)c1ccc(OCC(=O)NC2CCCCCC2)cc1 | -1.64%
O=C(Nc1ccc(Cl)c(-c2nc3ccccc3o2)c1)c1cc([N+](=O)[O-])ccc1Cl | 0.267%
O=C(Cc1cccc2ccccc12)Nc1ncn[nH]1 | 0.255%
CC1=C(C(=O)OCCOc2ccccc2)C(c2ccccc2F)NC(=O)N1 (centres undefined) | -1.1%
COc1ccc(Nc2ncc(-c3ccc(CO)cc3)n3ccnc23)cc1 | -0.0468%
COc1cccc(-c2nc3cc(NC(=O)c4cncc(Br)c4)ccc3o2)c1 | -0.0884%
C=CCN(c1ccc(C(=O)Nc2ccc(OCc3ccccc3)cc2)cc1)S(C)(=O)=O | 5% (active)
O=C(NCC1CCCO1)c1ccc(N2CC3CC(C2)c2cccc(=O)n2C3)c(NS(=O)(=O)c2ccc(Cl)cc2)c1 (centres undefined) | -2.43%
CC(=O)N(c1nc(C=O)cs1)c1ccccc1F | 1.55%
COc1nc(Nc2ccccc2)nc(-c2ccc(C(=O)NC3CC3)cc2)n1 | 0.979%
CC1=NOC(=O)/C1=C/c1ccc(-c2cc(C)c(C)cc2[N+](=O)[O-])o1 | 0.0267%
Cc1cccc(-n2nc3c(c2NC(=O)C2CCCC2)CS(=O)(=O)C3)c1C | -1.12%
CCOC(=O)c1ccc(CNC(=O)c2cc(CCc3ccccc3)no2)o1 | 0.0388%
C=CCN1C(=O)CC(C(=O)OC)C12CCN(C1CCN(C(=O)OCC)CC1)CC2 (centres undefined) | 12.8% (active)
CCOC(=O)c1cc2c(=O)n3ccccc3nc2n(Cc2ccco2)c1=NC(=O)c1ccc(Cl)cc1 | -0.357%
Cc1ccc(Cn2cc(C#N)c([N+](=O)[O-])n2)cc1 | 2.65%
O=[N+]([O-])c1ccc2ncnc(Nc3cccc(C(F)(F)F)c3)c2c1 | 5.31% (active)
CCC(C)OC(=O)C1=C(C)NC2=C(C(=O)CC(c3ccccc3)C2)C1c1ccccc1OCc1ccccc1 (centres undefined) | 1.93%
CCCCc1ccc(NC(=O)CN2C(=O)C(C)SC(C)C2=O)cc1 (centres undefined) | 6.11% (active)
COc1cc(NC(=O)c2cccc(Br)c2)ccc1NC(=O)c1ccco1 | 0.388%
CNC(=O)Cn1ncc2c3ccccc3n(Cc3ccccc3)c2c1=O | 0.452%
Cc1ccc(C)c(NC(=O)CN(c2cccc(C)c2C)S(C)(=O)=O)c1 | 0.883%
COC(=O)c1cnn2c1NCN(Cc1ccccc1Cl)C2 | 0.44%

Compound | activation
CC1CCCC(NCc2c(C(=O)O)n(Cc3ccc(Cl)cc3)c3ccccc23)C1C (centres undefined) | 7.5% (active)
Cn1c2ccccc2c2nnc(SCC(=O)Nc3ccc(NC(=O)C4CC4)cc3)nc21 | 7.08% (active)
O=C(Nc1ccc2cn[nH]c2c1)c1ccc(F)cc1F | -2.11%
O=C(Nc1nc2c(ccc3ccccc32)s1)c1cccc(Oc2ccccc2)c1 | 1.27%
CC1=C(C(=O)OCc2ccc3c(c2)OCO3)C(c2ccc(Cl)c(Cl)c2)NC(=O)N1 (centres undefined) | -0.562%
O=C1c2ccccc2C(=O)C1(Nc1ccc(-c2ccccc2)cc1)c1ccccc1 | 0.902%
O=C(NNS(=O)(=O)c1ccc2ccccc2c1)Nc1ccc(F)cc1F | -1.26%
Cc1ccc(S(=O)(=O)N/N=C/c2c[nH]c3ccc(Br)cc23)cc1 | 0.63%
CCC(C)NC(=O)c1sc2nc(C)nc(N3CCCCC3)c2c1C (centres undefined) | 2.24%
CCOc1ccc(CN2CCN(Cc3ccc4cc(F)ccc4n3)CC2CCO)cc1 (centres undefined) | -0.448%
COc1ccc(-c2nnc(SCC(=O)Nc3ccc(Br)cc3)nc2-c2ccc(OC)cc2)cc1 | 1.77%
CCN(CC)S(=O)(=O)c1ccc(C)c(NS(=O)(=O)c2cccc(C#N)c2)c1 | 5.51% (active)
Cc1ccc(/C=N/Nc2nc3c(c(=O)[nH]c(=O)n3C)n2CC(O)COC(C)C)cc1 (centres undefined) | -0.049%
COc1ccc(-n2c(SCC(=O)c3ccccc3)nc3sc4c(c3c2=O)CCCC4)cc1 | -0.298%
Cc1cc(=O)[nH]c(SCC(=O)Nc2cccc3ccccc23)n1 | 15.8% (active)
C=CCSC1=C(C#N)C(c2ccc(Cl)cc2Cl)CC(=O)N1 (centres undefined) | 5.51% (active)
COc1ccc(-n2c(=S)[nH]c3cc(C(=O)Nc4cccc(Cl)c4)ccc3c2=O)c(OC)c1 | 1.31%
O=C(NNC(=S)NC(=O)c1ccccc1[N+](=O)[O-])c1ccc(O)cc1 | -0.124%
CC(C)c1nc2sc3c(NCCCO)ncnc3c2c2c1COC(C)(C)C2 | 1.25%
Cc1ccc(C(=O)Nc2ccc(N(C)C)cc2)cc1C | -2.22%
COc1ccc(NC(=O)CSc2nc(=O)n(CCCN(C)C)c3c2CCC3)cc1OC | -0.304%
O=C1c2cccnc2C(=O)N1Cc1ccc(S(=O)(=O)NCc2ccccc2Cl)cc1 | -0.655%
